The list is not random: actives were taken first. Their share in the collection is about 1.4%.
KCNH2 WT inh: inhibitors of human wildtype KCNH2 potassium channel; U2OS, BacMam KCNH2, thallium flux FluxOr; hits give low values; activity change, % at 1.84 µM; 340,000 compounds, 0.37% hits;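 active = maximum activity change below -70%; inconclusive = maximum activity change between -70% and -50%; inactive = maximum activity change above -50%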
Target sequence (Q12809 whole entry, looked up): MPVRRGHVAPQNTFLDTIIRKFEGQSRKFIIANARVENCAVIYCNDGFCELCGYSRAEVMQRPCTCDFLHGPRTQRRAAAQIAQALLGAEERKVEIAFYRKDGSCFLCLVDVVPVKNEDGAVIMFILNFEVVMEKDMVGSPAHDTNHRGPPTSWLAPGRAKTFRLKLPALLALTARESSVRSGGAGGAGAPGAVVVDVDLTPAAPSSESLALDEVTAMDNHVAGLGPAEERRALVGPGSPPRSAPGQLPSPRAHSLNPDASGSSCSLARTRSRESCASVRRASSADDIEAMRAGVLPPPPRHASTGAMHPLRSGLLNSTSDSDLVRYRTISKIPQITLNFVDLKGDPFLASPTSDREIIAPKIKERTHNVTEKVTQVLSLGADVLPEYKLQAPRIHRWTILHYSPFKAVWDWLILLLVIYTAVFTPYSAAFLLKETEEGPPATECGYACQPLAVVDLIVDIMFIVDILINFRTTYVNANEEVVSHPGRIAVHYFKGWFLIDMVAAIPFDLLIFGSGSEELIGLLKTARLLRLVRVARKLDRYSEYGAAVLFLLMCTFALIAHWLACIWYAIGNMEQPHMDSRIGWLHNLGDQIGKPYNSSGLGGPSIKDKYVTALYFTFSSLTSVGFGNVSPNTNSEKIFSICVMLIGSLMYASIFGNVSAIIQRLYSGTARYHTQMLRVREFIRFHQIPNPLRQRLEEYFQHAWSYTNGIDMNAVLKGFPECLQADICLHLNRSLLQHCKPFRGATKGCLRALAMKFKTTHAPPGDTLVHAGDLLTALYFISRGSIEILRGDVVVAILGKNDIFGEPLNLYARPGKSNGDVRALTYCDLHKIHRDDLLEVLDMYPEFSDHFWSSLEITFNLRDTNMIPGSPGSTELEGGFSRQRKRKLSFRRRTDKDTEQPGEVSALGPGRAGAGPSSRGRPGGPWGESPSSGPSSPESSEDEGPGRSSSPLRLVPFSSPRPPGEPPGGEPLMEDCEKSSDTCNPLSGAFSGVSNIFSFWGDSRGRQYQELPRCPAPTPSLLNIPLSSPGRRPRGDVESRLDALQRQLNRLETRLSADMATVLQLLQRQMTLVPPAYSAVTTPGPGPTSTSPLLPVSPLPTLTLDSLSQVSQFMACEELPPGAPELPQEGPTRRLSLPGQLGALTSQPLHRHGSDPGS
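U2OS cells were transduced with wild-type KCNH2 virus (2.03 x 10^8 / mL) for 4 h at room temperature, then cultured overnight at 37 C. Thallium flux was read with FluxOr dye. Rate constants were normalized to DMSO controls.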
KCNH2 3.1 block: KCNH2 3.1 (human) potassium channel inhibition; U2OS KCNH2 3.1, thallium flux FluxOr; hits give low values; 340,000 compounds, 0.95% hits; AID 720553; activity change, % (tested at about 1.8 µM);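 active = maximum activity change below -70%; inconclusive = maximum activity change from -70% to -50%; inactive = maximum activity change above -50%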;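 also: thallium influx rate constant from kinetic fluorescence after stimulation buffer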
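Thallium flux read-out: FluxOr dye with Red40 quencher in HBSS/HEPES, 45 min at RT. Rate constants from kinetic reads were normalized to positive and negative DMSO controls. Cells: U2OS virally expressing the 3.1 isoform.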
MmCpn inh: blocks the Methanococcus maripaludis chaperonin Mm-Cpn. purified Mm-Cpn ATPase, ADP Transcreener TR-FRET. Potency, µM (top dose mostly 76.9 µM), hits mostly inhibitors. 330,000 compounds, 0.031% hits. AID 504842; also: nearly all actives have a fitted effect of over 80% in size
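Compound-treated chaperonin, 25 nM final, turns over 10 uM ATP at 37°C for 30 min following a 10 min preincubation; ADP generated competes with ADP-d2 for Eu-cryptate antibody, lowering FRET.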
p53 reactivation: mutant p53 re-activation in reporter cells | H1299 p53-A138V BP100-luciferase reporter, luminescence, 24 h | Potency, µM (titrated, usually from 92.2 µM), usual class: activators | 320,000 compounds, 0.063% hits; also: nearly all actives have a fitted effect of over 45% in size
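H1299 (p53-null), stable ts p53-A138V + BP100-Luc; 1000 cells/well, Opti-MEM/10% FBS; cpd 4 pt, 1:5; 24 h, 37 deg C, 5% CO2; detection reagent 10 min RT; luminescence.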
uPA generation: inhibitors of cell surface uPA generation; Potency, µM (doses to about 38.3 µM), hits mostly inhibitors; 330,000 compounds, 0.31% hits; AID 540303; cell surface uPA generation assay, qHTS; active = well fitted inhibition curve with a large enough effect; inconclusive = small, poorly fitted or top-dose-only effect; inactive = no such curve, though single readings can be large or run the other way; tested in mouse RAW 264.7 cells; also: nearly all actives have a fitted effect of over 55% in size
ASM inhibitor: inhibitors of human secretory acid sphingomyelinase. P17405. placental ASM, HMU-PC fluorogenic substrate, 60 min. Potency, µM (titrated, usually from 57.5 µM), hits mostly inhibitors. 340,000 compounds, 0.006% hits. AID 504937
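Steps: dispense placental human ASM, pin compound, wait 10 min at room temperature, add HMU-PC0 substrate at 9 uM final, incubate 60 min at 37 °C, add stop solution raising pH to 10, read fluorescence.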
Of the large screens only hits and unclear results are named; the others gave an inactive call. Unless noted, calls follow the shape of the dose curve; as a rule, active = well fitted curve in the direction sought with a large enough effect; inconclusive = small, poorly fitted or top-dose-only effect, or another doubt; inactive = no such curve, though single readings can be large; an effect the other way counts as inactive or inconclusive.

CCN1CCN(c2ccc(S(=O)(=O)N3CCOCC3)cc2N)CC1	none
CCOC(=O)c1c(C)[nH]c(C)c1S(=O)(=O)NCC1CCN(Cc2cccc(Cl)c2)CC1	KCNH2 3.1 block -120.6
O=C(N/N=C/C1CC=CCC1)c1ccc(Cl)cc1O (stereo not given)	p53 reactivation 32µM
COc1ccc(S(=O)(=O)N2CCOCC2)cc1NC(=O)CCCSc1ccccc1	none (no result: MmCpn inh, p53 reactivation, uPA generation, ASM inhibitor)
CCOc1ccccc1NC(=O)CCNS(=O)(=O)c1cccc2nonc12	none
COCCOC(=O)c1c(C)oc2ccc(O)c(CN3CCC(C)CC3)c12 (tested in a mixture with another compound)	none (no result: MmCpn inh, p53 reactivation)
COc1cc(CNCCc2c[nH]c3ccccc23)ccc1OCc1ccccc1F	KCNH2 3.1 block -79
O=C(COC(=O)c1cccc(O)c1)Nc1ccc(N2CCOCC2)cc1	none
Cc1ccc(NC(=O)C(C)NS(=O)(=O)c2ccc(F)cc2)cc1C (stereo not given)	none
CC(C)N(C(=O)c1sc2cc([N+](=O)[O-])ccc2c1Cl)C(C)C	none
COC(=O)C1=C(C)N(Cc2ccccc2)C(=NCCc2cccnc2)N[C@H]1c1ccccc1	uPA generation inconclusive (no result: p53 reactivation)
COc1cc2ccccc2cc1C(=O)Nc1ccc(C)cc1	uPA generation 20µM
CC1CCCCC12NC(=O)N(CC(=O)Nc1cccc(S(=O)(=O)N3CCCCC3)c1)C2=O (stereo not given)	uPA generation inconclusive
CCOc1ccccc1N1CCN(CC(O)COCc2cccs2)CC1 (stereo not given)	none
COc1ccc(NC(=O)NCCCN2CCN(c3ccccc3F)CC2)cc1	none
Cc1cccc(NC(=O)c2cnc3sccn3c2=O)c1	uPA generation 10µM
Cc1ccc(C(=O)N/C(=C\c2ccco2)C(=O)NCCCn2ccnc2)cc1	KCNH2 3.1 block inconclusive
COc1ccc2c(c1)C1OCCC1C(c1ccco1)N2 (stereo not given)	uPA generation 2.51µM (no result: MmCpn inh, p53 reactivation)
CCOC(=O)c1cnc2c(Cl)cccc2c1NCCCN1CCOCC1	uPA generation inconclusive (no result: p53 reactivation)
COc1cccc(/C=N/Nc2ccccc2C(=O)O)c1O	p53 reactivation inconclusive
CCCCOC(=O)c1ccc(NC(=O)CN2C(=O)NC3(CCCCCC3)C2=O)cc1	uPA generation 8.9µM
C(=N\Nc1nc2ccccc2[nH]1)/c1c[nH]c2ccccc12	p53 reactivation 25µM, ASM inhibitor inconclusive
O=C(c1ccc([N+](=O)[O-])cc1)N1CCN(C(=O)c2cccnc2)CC1	none
CCN(CC)S(=O)(=O)c1ccc(C(=O)Nc2ccc(OCC(=O)N3CCOCC3)cc2)cc1	none
CN1CCN(C(=O)c2ccccc2NS(=O)(=O)c2ccc(F)cc2)CC1	none
COCCCN(C(=O)Cc1coc2cc(C)c(C)cc12)c1c(N)n(Cc2ccccc2)c(=O)[nH]c1=O	none
COc1ccc(N/C(N)=N/c2nc(C)cc(C)n2)cc1	none (no result: MmCpn inh, p53 reactivation, uPA generation, ASM inhibitor)
CCOC(=O)c1ccc(S(=O)(=O)N2CCN(c3ccccn3)CC2)cc1	none
CC(C(=O)Nc1cccc([N+](=O)[O-])c1)N1CCN(C/C=C/c2ccccc2)CC1 (stereo not given)	KCNH2 3.1 block -85
O=C(NN=C1C2CC3CC(C2)CC1C3)c1ccncc1	KCNH2 WT inh -183
O=[N+]([O-])c1ccccc1N/N=C/c1ccccc1	KCNH2 3.1 block -83
COc1ccc(NS(=O)(=O)c2ccc(C)c(C(=O)NCc3ccccc3CN3CCCC3)c2)cc1	none (no result: MmCpn inh, p53 reactivation, uPA generation, ASM inhibitor)
O=C(NCc1ccccc1F)c1cccc(S(=O)(=O)N2CCCCCC2)c1	none
CN1CCN(CCNC(=O)Nc2ccc(Cl)cc2)CC1	none
Cc1ccc(Nc2cc(C)nc(-c3ccccc3)n2)cc1	KCNH2 3.1 block -77, p53 reactivation inconclusive, ASM inhibitor inconclusive
O=C(NCc1ccc(OC(F)(F)F)cc1)C1CC2Cn3c(nc4ccccc43)C2N1Cc1ccccc1 (stereo not given)	KCNH2 WT inh -76, KCNH2 3.1 block -98
Brc1ccc(-c2ccc(/C=N/Nc3nc4ccccc4[nH]3)o2)cc1	p53 reactivation inconclusive, uPA generation 10µM (no result: KCNH2 WT inh)
CC(=O)c1cn(CCOc2ccccc2C)c2ccccc12	uPA generation 5.6µM
O=C(c1cnn2c(C(F)F)cc(C3CC3)nc12)N1CCc2ccccc2C1	none
Cc1ccc2nc(-c3ccc(NC(=O)COC(=O)c4ccc(Br)o4)cc3)sc2c1	none (no result: p53 reactivation)
COc1ccc(OCCN2CCN(C(=O)c3ccc(OC(F)F)c(OC)c3)CC2)cc1	KCNH2 3.1 block -75.9
COCCNC(=O)c1cc(-c2ccc3c(c2)OCO3)on1	p53 reactivation 20µM
Cc1cccc(C)c1NC(=O)CNC(=O)Cc1c[nH]c2ccccc12	KCNH2 WT inh -106
Cc1cc(NC(=O)CN2C(=O)NC3(CCCCCC3)C2=O)ccc1Br	uPA generation inconclusive
COc1ccc2[nH]c3c(c2c1)CCNC3C1CC=C(C)CC1 (stereo not given)	uPA generation 2.8µM
Cc1nn(-c2ccccn2)c(C)c1Oc1ccccc1O	p53 reactivation inconclusive
CC(C)(C)OC(=O)N[C@@H](C(=O)OC(C)(C)C)c1ccccc1	KCNH2 3.1 block -85.5
COc1ccc([N+](=O)[O-])cc1NC(=O)CSCc1cc(C)cc(C)c1	none
CC(=O)N1Cc2[nH]c3ccccc3c2CC1C(=O)O (stereo not given)	KCNH2 3.1 block -81
Cc1ccc(NC(=O)/C(=C/c2cccc([N+](=O)[O-])c2)NC(=O)C2CCCCC2)cc1	KCNH2 3.1 block -79
Nc1ccc(-c2nc3ccccc3s2)cn1	MmCpn inh inconclusive, p53 reactivation inconclusive
COC(=O)C1=C(C)NC(=O)CC1c1ccc(C(=O)OC)cc1 (stereo not given)	none
O=C1c2ccccc2C(=O)N1CSc1nnc(Nc2ccccc2)s1	KCNH2 3.1 block -105.0
COc1cc2ncnc(NCCCN3CCOCC3)c2cc1OC	KCNH2 3.1 block -79
COc1ccccc1/C=C/c1ccc2cccc(O)c2n1	p53 reactivation inconclusive
